Among the test systems are SK-MEL-2 melanoma; EKVX NSCLC; SN12C renal; UO-31 renal; TK-10 renal; ACHN renal; CAKI-1 renal; A498 renal; CCRF-CEM leukemia; MOLT-4 leukemia; SR leukemia; RPMI-8226 leukemia; OVCAR-8 ovarian; OVCAR-5 ovarian; OVCAR-4 ovarian; SK-OV-3 ovarian; IGROV1 ovarian; OVCAR-3 ovarian; HS 578T breast; NCI/ADR-RES ovarian.
What all share (assay): NCI-60 one-dose screen, 48 h (100 = growth as untreated, 0 = no growth, -100 = all killed)
Settings in all cases: 10 µM unless noted

Compounds without any hit were thinned out: in the full panel of roughly 83,000, 20% have a hit.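 Single-dose data. Exposure time 48 hours. Values below 10 considered active.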 Unmarked numbers belong to inactive results. The source made the active and inactive calls.

For the compound `COC(=O)N1CC(Oc2ccccn2)C2CC1c1ccccc1O2` (stereo not given), the growth in the experiment on SK-MEL-2 melanoma was 116%; in the experiment with EKVX NSCLC, 104%; in the experiment on SN12C renal, 93%; in the experiment with UO-31 renal it was 88.6%; in the experiment on TK-10 renal, 98.2%; with ACHN renal it was 95.7%. In addition, the growth in the experiment on CAKI-1 renal is 93.3%; in the experiment on A498 renal it was 83.4%; in the experiment with CCRF-CEM leukemia, 87.8%; in the experiment on MOLT-4 leukemia, 94.5%; in the experiment on SR leukemia, 94.8%; in the experiment with RPMI-8226 leukemia, 85.6%. Besides, the growth in the experiment on OVCAR-8 ovarian was 98.7%; with OVCAR-5 ovarian it was 107%; in the experiment on OVCAR-4 ovarian, 103%; in the experiment on SK-OV-3 ovarian, 103%; in the experiment with IGROV1 ovarian it was 120%; in the experiment with OVCAR-3 ovarian, 110%. The growth in the experiment on HS 578T breast was 86%; in the experiment on NCI/ADR-RES ovarian, 98.5%.

Consider `Cc1c(CC(=S)N2CCOCC2)nnn1-c1cccc(C(F)(F)F)c1`, for which the growth with SK-MEL-2 melanoma was 111%; in the experiment on EKVX NSCLC it was 104%; with SN12C renal, 103%; in the experiment with UO-31 renal it was 82.9%; with TK-10 renal, 104%; with ACHN renal it was 106%. Moreover, the growth with CAKI-1 renal is 93.2%; with A498 renal it was 102%; in the experiment on CCRF-CEM leukemia, 103%; with MOLT-4 leukemia, 102%; in the experiment on SR leukemia, 105%; in the experiment on RPMI-8226 leukemia, 103%. For the same compound, the growth in the experiment on OVCAR-8 ovarian was 104%; in the experiment on OVCAR-5 ovarian, 97.8%; in the experiment with OVCAR-4 ovarian it was 103%; with SK-OV-3 ovarian, 108%; in the experiment with IGROV1 ovarian it was 104%; in the experiment with OVCAR-3 ovarian, 110%. The results for the growth in the experiment with HS 578T breast and in the experiment on NCI/ADR-RES ovarian were 99.9% and 105%, respectively.

Take `CC(=O)O[C@H]1C[C@@H]2C(C)(C)C(=O)CC[C@@]2(C)c2ccc(C(C)C)cc21`: the growth is 109% with SK-MEL-2 melanoma; 99.3% with EKVX NSCLC; 107% in the experiment on SN12C renal; 91.8% in the experiment on UO-31 renal; 97.2% in the experiment on TK-10 renal; 107% in the experiment with ACHN renal. Moreover, the growth is 89.6% in the experiment on CAKI-1 renal; 100% in the experiment on A498 renal; 108% in the experiment on CCRF-CEM leukemia; 108% in the experiment with MOLT-4 leukemia; 105% in the experiment on SR leukemia; 108% in the experiment on RPMI-8226 leukemia. The growth with OVCAR-8 ovarian was 101%; with OVCAR-5 ovarian it was 119%; in the experiment on OVCAR-4 ovarian it was 104%; with SK-OV-3 ovarian, 109%; in the experiment on IGROV1 ovarian, 101%; in the experiment on OVCAR-3 ovarian, 102%. For the same compound, the growth with HS 578T breast is 102%; in the experiment on NCI/ADR-RES ovarian, 108%.

Turning to `COc1ccc(CNc2c3ccccc3nc3ccccc23)c(OC)c1`, the growth in the experiment with SK-MEL-2 melanoma is 94%; in the experiment on EKVX NSCLC, 51.1%; in the experiment on SN12C renal it was 31%; in the experiment on UO-31 renal it was 28%; in the experiment with TK-10 renal, 54.4%; in the experiment with ACHN renal it was 25.8%. The growth was 36.2% with CAKI-1 renal; -11.5% (active) in the experiment on A498 renal; 55.4% in the experiment with CCRF-CEM leukemia; 18.5% in the experiment on MOLT-4 leukemia; 18.1% in the experiment with SR leukemia; 34.9% in the experiment with RPMI-8226 leukemia. Further, the growth was 37.8% with OVCAR-8 ovarian; 50.3% in the experiment with OVCAR-5 ovarian; 39.7% in the experiment on OVCAR-4 ovarian; 63.3% with SK-OV-3 ovarian; 22.4% in the experiment with IGROV1 ovarian; 69.2% in the experiment on OVCAR-3 ovarian. For the same compound, the growth with HS 578T breast was 68.9%; with NCI/ADR-RES ovarian, 35.6%.

As for `Oc1ccc(/C=C/c2ccc(O)cc2)cc1`, the growth in the experiment with SK-MEL-2 melanoma is 90.8%; in the experiment with EKVX NSCLC, 76.5%; with SN12C renal it was 62.5%; with UO-31 renal it was 21.5%; in the experiment with TK-10 renal, 61.1%; in the experiment with ACHN renal, 11%. In addition, the growth in the experiment on CAKI-1 renal is 78.7%; in the experiment with A498 renal, 77.5%; with CCRF-CEM leukemia, 4.33% (active); in the experiment with MOLT-4 leukemia it was 74.9%; in the experiment with SR leukemia, 47.7%; in the experiment on RPMI-8226 leukemia it was 12.8%. The growth in the experiment with OVCAR-8 ovarian was 35.7%; with OVCAR-5 ovarian, 135%; in the experiment on OVCAR-4 ovarian, 12%; with SK-OV-3 ovarian, 99.7%; in the experiment on IGROV1 ovarian it was 43.9%; in the experiment on OVCAR-3 ovarian, 47.7%. Also, the growth with HS 578T breast is 61.3%; in the experiment on NCI/ADR-RES ovarian, 20.3%.

On to `COc1ccc(C(=O)Cn2c(C(=O)c3ccc(OC)cc3)nc3ccccc32)cc1`, for which the growth in the experiment on SK-MEL-2 melanoma was 88.4%; with EKVX NSCLC, 73.3%; in the experiment on SN12C renal, 41%; in the experiment with UO-31 renal it was 35.4%; in the experiment with TK-10 renal it was 51.5%; in the experiment on ACHN renal, 43.8%. For the same compound, the growth with CAKI-1 renal is 25.4%; in the experiment with A498 renal it was 34.2%; in the experiment with CCRF-CEM leukemia it was 0.632% (active); in the experiment on MOLT-4 leukemia, 15.6%; in the experiment with SR leukemia, 16.4%; in the experiment on RPMI-8226 leukemia, -7.09% (active). The growth in the experiment on OVCAR-8 ovarian was 31.3%; in the experiment with OVCAR-5 ovarian, 56.9%; in the experiment with OVCAR-4 ovarian, 47.6%; in the experiment with SK-OV-3 ovarian, 67.1%; in the experiment with IGROV1 ovarian, 26.9%; in the experiment with OVCAR-3 ovarian it was -10.4% (active). For the same compound, the growth is -12% (active) in the experiment on HS 578T breast and -24.1% (active) in the experiment with NCI/ADR-RES ovarian.

As to `Cc1c2cccnc2c(C)c2c1c1cc(CO)ccc1n2C`, the growth was 29.9% in the experiment with SK-MEL-2 melanoma; 20.3% with EKVX NSCLC; 14.7% in the experiment on SN12C renal; 17.9% in the experiment with UO-31 renal; 26.7% in the experiment on TK-10 renal; 13.9% with ACHN renal. Further, the growth was 7.09% (active) in the experiment with CAKI-1 renal; -81.1% (active) in the experiment with A498 renal; 29.9% in the experiment on CCRF-CEM leukemia; 22.9% with MOLT-4 leukemia; 14.3% in the experiment on SR leukemia; 23.1% in the experiment with RPMI-8226 leukemia. Also, the growth in the experiment with OVCAR-8 ovarian is 28.6%; with OVCAR-5 ovarian, 2.92% (active); in the experiment on OVCAR-4 ovarian it was 33.3%; in the experiment with SK-OV-3 ovarian it was 43.1%; in the experiment with IGROV1 ovarian it was 4.27% (active); in the experiment with OVCAR-3 ovarian, 25.2%. Moreover, the growth in the experiment on HS 578T breast is 47.6%; in the experiment on NCI/ADR-RES ovarian, 24.2%.

For `CCOC(=O)c1cc(C(=O)c2cc(OC)c(OC)c(OC)c2)n2ccccc12`, the growth is 40.4% in the experiment on SK-MEL-2 melanoma; 42% with EKVX NSCLC; 54% in the experiment with SN12C renal; 50.6% in the experiment with UO-31 renal; 49.3% in the experiment on TK-10 renal; 58.4% in the experiment on ACHN renal. Moreover, the growth is 38.9% with CAKI-1 renal; -1.31% (active) in the experiment on A498 renal; 17% in the experiment on CCRF-CEM leukemia; 24.3% with MOLT-4 leukemia; 23.9% with SR leukemia; 23.2% in the experiment with RPMI-8226 leukemia. The growth with OVCAR-8 ovarian is 33.2%; in the experiment with OVCAR-5 ovarian, 71.5%; with OVCAR-4 ovarian, 67.9%; in the experiment on SK-OV-3 ovarian, 22.3%; in the experiment on IGROV1 ovarian, 49.6%; with OVCAR-3 ovarian, -5.59% (active). For the same compound, the values for the growth with HS 578T breast and in the experiment on NCI/ADR-RES ovarian were 40.1% and 10.7%, respectively.

Source of the values: PubChem BioAssay (NCI).
